From PubChem BioAssay (NCATS) come the findings set out here.

A number with no mark means an inactive call.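 Rule for the calls: active = compounds whose dose series gives a full or clear partial fitted curve of increased nuclear translocation; inconclusive = weak partial curve or effect only at the top dose; inactive = no dose-dependent translocation response.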 A value given as a limit tells only on which side of the number the result lay.
Potency is the fitted concentration of half-maximal effect.

Glucocorticoid receptor (Homo sapiens), sequence (P04150 whole entry, looked up): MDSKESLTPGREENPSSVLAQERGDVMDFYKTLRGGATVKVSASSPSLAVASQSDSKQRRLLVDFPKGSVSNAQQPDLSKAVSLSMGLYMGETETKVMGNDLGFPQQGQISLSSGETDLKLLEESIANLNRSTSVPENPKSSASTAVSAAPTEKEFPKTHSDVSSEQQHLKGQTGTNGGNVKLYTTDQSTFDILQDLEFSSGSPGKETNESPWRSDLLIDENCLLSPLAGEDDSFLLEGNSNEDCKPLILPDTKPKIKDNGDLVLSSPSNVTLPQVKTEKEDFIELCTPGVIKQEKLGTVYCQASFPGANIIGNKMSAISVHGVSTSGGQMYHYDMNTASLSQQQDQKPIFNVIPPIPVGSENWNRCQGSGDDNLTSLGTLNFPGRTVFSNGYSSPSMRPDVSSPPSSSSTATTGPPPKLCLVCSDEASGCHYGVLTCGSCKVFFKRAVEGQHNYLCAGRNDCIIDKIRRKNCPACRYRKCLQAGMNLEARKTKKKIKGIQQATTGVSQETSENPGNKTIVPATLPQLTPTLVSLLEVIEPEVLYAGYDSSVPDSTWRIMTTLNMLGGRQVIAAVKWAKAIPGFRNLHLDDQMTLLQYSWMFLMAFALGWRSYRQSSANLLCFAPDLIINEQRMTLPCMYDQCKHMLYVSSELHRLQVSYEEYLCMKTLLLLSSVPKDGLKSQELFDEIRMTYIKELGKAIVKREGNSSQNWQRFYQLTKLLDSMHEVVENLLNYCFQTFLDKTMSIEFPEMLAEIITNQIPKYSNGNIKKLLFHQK

This assay concerns the target Glucocorticoid receptor (Homo sapiens) (UniProt P04150). The assay can be described thus: GR-GFP Redistribution (AID 450).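 For translocation activation: 100% = dexamethasone-induced translocation.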 To be noted: U2OS GR-GFP nuclear translocation, laser cytometry, 2 h; series mostly up to 20.6 µM; translocation activation: at the top concentration.
Take `O=C(CCC(=O)CCN1CCCCC1)CCN1CCCCC1`: the Potency is above 20.6 µM. With `O=C(NCC(F)(F)F)Nc1nnc(C(F)(F)F)s1`, the Potency was above 20.6 µM. Take `Cc1nnc2n(C3CCCCC3)c(=O)c3c4c(sc3n12)COC(C)(C)C4`: the Potency was above 20.6 µM.

Take `O=C(NCc1ccco1)c1cnn2c1NC(c1ccccc1)CC2C(F)(F)F` (stereo not given): the Potency was above 20.6 µM.

For the compound `COC(=O)Cn1cc(C(=O)OC)cc(Br)c1=O`, the Potency is above 20.6 µM. As to `C=CCOc1nc2c(c(=O)n(Cc3ccc(Cl)c(Cl)c3)c(=O)n2C)n1C`, the Potency was above 20.6 µM. As to `Cc1cc(=O)oc(C)c1C(=O)NC1CC(C)(C)NC(C)(C)C1`, the Potency was above 20.6 µM. Consider `Cc1cc(NC(CC(C)C)C(=O)O)nc(Cc2ccccc2)n1` (stereo not given), for which the Potency is above 20.6 µM. On the same count and under the same terms, next, `CC(=O)C1=C(O)C(=O)N(c2ccc(S(N)(=O)=O)cc2)C1c1ccccc1F` (stereo not given): above 20.6 µM; `COC(=O)CCc1c(C)[nH]c(C(=O)OCc2ccccc2)c1C`: above 20.6 µM; `O=C(c1cccc(Cl)c1)N1CCN(C(=O)c2ccccc2F)CC1`: above 20.6 µM. Same read-out and setting: next, `CN(C)CCCN(CCCNC(=O)/C=N/O)Cc1ccccc1`: above 20.6 µM. Turning to `CC(C)c1ccc(O)c(N)c1`, the Potency is above 20.6 µM. With `CN(C)CCCOC(=O)C1c2ccccc2Oc2ccccc21`, the Potency was above 20.6 µM. As to `CCCOc1ccc(/C(O)=C2/C(=O)C(=O)N(CCN(C)C)C2c2ccc(OC)c(OC)c2)cc1` (stereo not given), the Potency was above 20.6 µM. For the compound `C/C(NC(=O)c1ccccc1F)=C1\C(=O)C[C@@H]2[C@H]1C2(C)C`, the Potency is above 20.6 µM. On the same count and under the same terms, next, `CCOC(=O)NC(Nc1sc2c(c1C(N)=O)CCCC2)(C(=O)OCC)C(F)(F)F` (stereo not given): above 20.6 µM; `O=C(CCN1CCCCC1)Nc1cccc(Cl)c1`: above 20.6 µM. In the case of `CCOC(=O)CNC(=O)CNC(=O)c1ccc(OC)cc1`, the Potency was above 20.6 µM. As for `COC(=O)C1=C(C)N=C2SC(C)C(=O)N2C1/C=C/c1ccccc1OC` (stereo not given), the Potency was above 20.6 µM. `CSc1nc(N)nc(SCC(=O)CC(=O)OC(C)C)c1C#N`: the Potency was above 20.6 µM. The same measure, in the same setting: for `O=C1CCC(=O)N1c1nc2n(n1)C(c1ccccc1)C=C(c1ccc(Br)cc1)N2` (stereo not given) the value was above 20.6 µM; for `CC1(C)CC(=O)C2=C(C1)OC(N)=C(C#N)[C@@]21C(=O)N(CC(N)=O)c2ccccc21`, above 20.6 µM; for `CCc1cc(=O)oc2cc(C)c(CN3CCCCC3)c(O)c12`, above 20.6 µM. For the compound `COc1ccc(-n2c(=O)c3c4c(sc3n3c(C)nnc23)CC(C)CC4)cc1` (stereo not given), the Potency was above 20.6 µM. Still for that read-out and setting: next, `CC(C)Cc1[nH]c(=O)c(C#N)c2c1COC(C)(C)C2`: above 20.6 µM; `CCCCN1C(=O)C(O)=C(C(C)=O)C1c1ccc(OC)cc1OC` (stereo not given): above 20.6 µM. Turning to `Cc1cc(C)n(CC(=O)n2c3c(c4ccccc42)CCCC3)n1`, the Potency is above 20.6 µM. For `CN1CCc2c(C#N)c(N3CCCCC3)nc(N3CCOCC3)c2C1`, the Potency was above 20.6 µM.

Take `CS(=O)(=O)c1ccc2nc(NC(NC(=O)c3ccco3)(C(F)(F)F)C(F)(F)F)sc2c1`: the Potency was above 20.6 µM. Still for that read-out and setting: next, `CCOc1ccc(-c2nc(C#N)c(N3CCN(CC)CC3)o2)cc1`: above 20.6 µM.

With `CCOC(=O)C1CCN(C(C)=C2C(=O)c3ccccc3C2=O)CC1`, the “translocation activation” value is 324%. For `CC1CN(C2CCN(S(=O)(=O)Cc3ccccc3)CC2)CC(C)O1` (stereo not given), the Potency was above 20.6 µM. On to `CCCCCC1CC(CC#CCN2CCOCC2)C(=O)O1` (stereo not given), for which the Potency is above 20.6 µM. On the same count and under the same terms, next, `COC(=O)CC1=C(C(=O)OC)C(c2cccc(OCC(N)=O)c2)C(C#N)=C(N)O1` (stereo not given): above 20.6 µM. In the case of `CNc1oc(-c2ccc(Cl)cc2)nc1C#N`, the Potency was above 20.6 µM. Take `CCCOc1ccc(/C(O)=C2/C(=O)C(=O)N(CCN(C)C)C2c2ccncc2)cc1` (stereo not given): the Potency was above 20.6 µM. As for `CN=c1sc2ccccc2n1CC(O)COc1ccccc1` (stereo not given), the Potency is above 20.6 µM. In the case of `CCCCOc1ccc(C(=O)NCC(=O)NCC(=O)OCC)cc1`, the Potency is above 20.6 µM. `Cn1c(=O)c2c(nc(NCc3ccc4c(c3)OCO4)n2Cc2ccccc2F)n(C)c1=O`: the Potency is above 20.6 µM.
